An excerpt weighted towards active compounds, which were near 14% of everything screened.
HCMV inh: human cytomegalovirus inhibition; 410,000 tested, 4.5% active; HFF cells, HCMV-luciferase reporter, 72 h; stronger effect = lower value; AID 1259415; activity change, negative = inhibition, % at 57.5 µM; in the data active means activity change below about -60%; inconclusive means no clear call, values can overlap the other calls; inactive means above about -39%
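Steps: HFFs plated, 16 h 37C; compounds added; HCMV-luciferase added to MOI 1 PFU/cell; 72 h 37C; OneGlo reagent, 5 min room temperature; luminescence read, normalized to controls.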
Pf growth 48h: P. falciparum growth inhibition at 48 hours (one generation); Potency, µM (highest dose often 28.7 µM), actives largely listed as inhibitors; P. falciparum luciferase growth in erythrocytes, 48 h; 310,000 tested, 5.9% active
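Here the parasites carry a stable luciferase gene and grow inside erythrocytes in Albumax-based RPMI medium with compound for one erythrocytic cycle. Activity is scored as loss of luminescent signal.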
Pf growth 96h: P. falciparum growth inhibition at 96 hours. P. falciparum luciferase reporter growth, 96 h. Potency, µM (titrated, usually from 28.7 µM), usual class: inhibitors. 320,000 tested, 6.9% active
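96 h incubation, 37 C, 5% CO2, of luciferase-reporter P. falciparum-infected RBCs (2% hematocrit, 0.05% parasitemia final) with test compounds; endpoint luminescence.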
Sm TGR block: inhibitors of Schistosoma mansoni thioredoxin glutathione reductase; Q962Y6; purified TGR, DTNB reduction, TNB absorbance 405 nm; Potency, µM (doses to about 114 µM), hits mostly inhibitors; 360,000 tested, 3% active; further: nearly all actives have a fitted effect of over 60% in size
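Kinetic colorimetric format: TGR-catalysed, NADPH-driven DTNB reduction monitored via TNB absorbance. Enzyme dispensed at 20 nM; compound exposure 15 min at room temperature before reaction start.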
FBPA Giardia inh: Giardia lamblia aldolase inhibition; 290,000 tested, 0.71% active; Potency, µM (series often up to 59.6 µM), hits mostly inhibitors; purified Giardia FBPA; AID 2451; further: nearly all actives have a fitted effect of over 55% in size
Target sequence (A8B2U2 whole entry, looked up): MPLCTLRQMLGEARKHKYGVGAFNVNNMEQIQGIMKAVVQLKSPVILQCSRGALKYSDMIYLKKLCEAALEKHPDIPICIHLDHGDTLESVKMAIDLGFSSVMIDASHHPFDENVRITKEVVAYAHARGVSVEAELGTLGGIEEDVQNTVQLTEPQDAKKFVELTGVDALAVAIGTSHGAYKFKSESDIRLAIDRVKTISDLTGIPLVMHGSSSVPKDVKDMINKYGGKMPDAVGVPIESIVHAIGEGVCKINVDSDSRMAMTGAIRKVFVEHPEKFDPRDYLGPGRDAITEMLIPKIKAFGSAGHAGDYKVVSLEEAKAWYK
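40 nM FBPA preincubated 10 min at RT with compound (up to 57.5 uM final), then substrate plus GAPDH/TPI/NAD/arsenate coupling and diaphorase/resazurin added. Fluorescence read after 20 min at RT, 525/598 nm.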
Each line names hits and unclear results; the compound was inactive in the other large screens. Unless noted, the call rests on the fitted dose curve; in most records, active means well fitted curve in the direction sought with a large enough effect; inconclusive means small, poorly fitted or top-dose-only effect, or another doubt; inactive means no such curve, though single readings can be large; an effect the other way counts as inactive or inconclusive.

COc1ccc(/C=C(\C#N)c2nc(-c3cc(Cl)ccc3OC)cs2)cc1	none (no result: Pf growth 48h, Pf growth 96h, FBPA Giardia inh)
CC(C)C1Oc2ccccc2N(CC(=O)N(Cc2ccccn2)CC2CCCO2)C1=O (centres undefined)	none
CC1CCN(CCNC(=O)c2ccc3c(=O)n(Cc4ccc(Cl)cc4)c(=S)[nH]c3c2)CC1	Pf growth 48h 3.7µM (no result: HCMV inh, FBPA Giardia inh)
CN(c1ccccc1)S(=O)(=O)c1ccc(C(=O)OCC(=O)NCc2ccco2)cc1	Sm TGR block 25µM (no result: Pf growth 48h)
COc1cccc(NC(=O)c2ccc3c(c2)N(C)CCS3)c1	Pf growth 96h 7.4µM, FBPA Giardia inh inconclusive
Cc1ccc(OCCN2CCN(C(=O)CCC(=O)Nc3nnc(C(C)C)s3)CC2)cc1	HCMV inh -84, Pf growth 48h 10µM, Pf growth 96h 2.9µM
Cc1cccc(Nc2nc3ccccc3n3c(N)nnc23)c1	none (no result: Pf growth 48h, Pf growth 96h, FBPA Giardia inh)
CCCC/C(C)=C/[C@@H](NP(=O)(c1ccccc1)c1ccccc1)c1ccccc1	Pf growth 48h inconclusive, Pf growth 96h 15µM
COc1ccc(C2=NN(C(=O)CSc3cn(C)c4ccccc34)C(c3ccc(OC)cc3)C2)cc1 (centres undefined)	HCMV inh inconclusive, Pf growth 48h inconclusive, Pf growth 96h inconclusive
CCCN(CCC)CCNC(=O)Cn1cc2c(n1)-c1c(oc(C(=O)N3CCCC3)c1C)CC2	none (no result: Pf growth 48h, Pf growth 96h, FBPA Giardia inh)
O=C(Nc1cccc(F)c1)c1cc(S(=O)(=O)NCCC2=CCCCC2)ccc1F	HCMV inh -72, Pf growth 48h inconclusive, Pf growth 96h inconclusive
CCOC(=O)c1ccc(NC(=O)c2ccc3c(c2)C(=O)N(Cc2cccnc2)C3=O)cc1	none (no result: FBPA Giardia inh)
O=C(CS(=O)(=O)Cc1ccccc1)Nc1nc2c(s1)CCCC2	none (no result: Pf growth 96h)
C=CCN(c1ccccc1)S(=O)(=O)c1cccc(C(=O)Nc2ccncc2)c1	HCMV inh -75.1, Pf growth 48h inconclusive, Pf growth 96h inconclusive (no result: FBPA Giardia inh)
COc1cccc(NC2=C(Cl)C(=O)OC2OC(=O)c2ccco2)c1 (centres undefined)	Sm TGR block 7.9µM
O=C(Cn1ncc2c([nH]c3ccccc32)c1=O)NCC1CCN(Cc2ccccc2F)CC1	Pf growth 96h 9.28µM
CCOC(=O)c1c(S(=O)(=O)Nc2ccc(F)cc2C)c(C)n(C)c1C	Pf growth 96h 15µM
OC(c1ccc(F)cc1)c1ncc(-c2cccc3ccccc23)[nH]1 (centres undefined)	none (no result: Pf growth 48h, Pf growth 96h, Sm TGR block, FBPA Giardia inh)
CCOC(=O)Cc1ccc(NC(=O)n2ncc3cc(Cl)ccc32)cc1	none (no result: HCMV inh, Pf growth 48h, Pf growth 96h, FBPA Giardia inh)
CCCCCc1ccc(CC(=O)Nn2c(C)nc3ccccc3c2=O)cc1	HCMV inh -69 (no result: Pf growth 48h)
Cc1ccc(NC(=O)CSc2n[nH]c(-c3ccncc3)n2)cc1C	Pf growth 48h 12µM
Cc1ccc(C)c(C(=O)CN2C(=O)c3ccccc3C2=O)c1	none
COc1ccc2cc1Oc1ccc(cc1)CC1c3cc(c(OC)cc3CCN1C)Oc1c(OC)c(OC)cc3c1C(C2)N(C)CC3 (centres undefined)	none (no result: HCMV inh, Pf growth 48h, Pf growth 96h, Sm TGR block)
Oc1ccc2ccccc2c1C=NCc1ccccc1	Pf growth 48h inconclusive, Pf growth 96h 13µM, Sm TGR block inconclusive, FBPA Giardia inh inconclusive
COc1cccc(CN(C)CCCn2cnc(C(=O)Nc3ccc(C)c(C)c3)n2)c1	none (no result: Pf growth 48h, Pf growth 96h, Sm TGR block, FBPA Giardia inh)
CCCN1C(=O)CC[C@@H](S(=O)(=O)c2ccccc2)[C@@H]1c1ccco1	none (no result: Pf growth 48h, Pf growth 96h, Sm TGR block, FBPA Giardia inh)
COc1c(C(CC(C)C)OC(C)=O)ccc2c1C(=O)OCc1cc(C)cc(O)c1O2 (centres undefined)	Pf growth 48h 8.3µM
Cc1cc(N2CCN(C)CC2)nc2ccc(NC(=O)c3ccc(Br)o3)cc12	Pf growth 48h 1.65µM
CSc1ncccc1C(=O)Nc1cccc(S(=O)(=O)N2CCCCC2)c1	Pf growth 48h 12µM, Pf growth 96h 10µM (no result: FBPA Giardia inh)
CC1CC(C)CN(C(=O)CCCn2c(=O)c3cccn3c3cccnc32)C1 (centres undefined)	HCMV inh inconclusive, Pf growth 48h inconclusive, Pf growth 96h 12µM (no result: FBPA Giardia inh)
Cn1c(=O)c2cc(NC(=O)NCc3ccccc3)ccc2n1Cc1ccc(Cl)cc1	none (no result: Pf growth 48h, Pf growth 96h, Sm TGR block, FBPA Giardia inh)
O=C(COC(=O)C1(c2ccc(F)cc2)CCCC1)NCc1ccco1	Sm TGR block 32µM
COc1ccc(-c2cc(=O)[nH][nH]2)cc1OC	Pf growth 48h 12µM (no result: Pf growth 96h)
COc1cccc(C(=O)NCC(c2ccc(N(C)C)cc2)N2CCc3ccccc32)c1 (centres undefined)	HCMV inh -67.9 (no result: Pf growth 48h, Pf growth 96h, FBPA Giardia inh)
C[C@@H]1CCCCO[C@@H](CN(C)C(=O)Nc2ccccc2)[C@@H](C)CN([C@H](C)CO)C(=O)c2cc(NC(=O)NC3CCCCC3)ccc2O1	none (no result: Pf growth 48h, Pf growth 96h, Sm TGR block, FBPA Giardia inh)
CCOc1cc(/C=N\NC(=O)c2c(C)nc3ccccn23)ccc1O	none
COC(=O)C1=C(C(=O)OC)[C@@H]2N(C)c3ccc(OC)cc3[C@@]23C[C@@H](C(=O)OC)N(S(=O)(=O)c2ccc(Br)cc2)C3=N1	none (no result: HCMV inh, Pf growth 48h, Pf growth 96h, Sm TGR block)
CC1CC(C)CN(C(=O)COC(=O)c2cc(S(=O)(=O)N3CCOCC3)ccc2F)C1 (centres undefined)	Pf growth 48h inconclusive (no result: FBPA Giardia inh)
COc1ccc(N2CCN(CCNC(=O)c3ccc4c(c3)[nH]c(=S)n3c5ccccc5nc43)CC2)cc1	Pf growth 48h inconclusive, Pf growth 96h 10.4µM
CCOC(=O)c1ccc(Oc2coc3cc(O)ccc3c2=O)cc1	Pf growth 96h 2.9µM
Cc1cc(C)c2nc3sc(=Cc4ccc(-c5ccccc5C(=O)O)o4)c(=O)n3c2c1	none (no result: Pf growth 48h, Pf growth 96h, Sm TGR block, FBPA Giardia inh)
O=C(O)c1ccc(CSCc2ccccc2Cl)o1	none
CCS(=O)(=O)N1CC(=O)N(c2ccc(C)c(C)c2)C(C)(C(=O)NC2CCCCCC2)C1 (centres undefined)	none (no result: Pf growth 48h, Pf growth 96h, FBPA Giardia inh)
c1ccc2c(c1)OCCOCCOCCOCCOc1ccccc1OCCOCCOCCO2	HCMV inh inconclusive, Pf growth 96h 11.7µM
OC(CN(c1ccccc1)c1ccccc1)Cn1cnc2ccccc21 (centres undefined)	HCMV inh inconclusive, Pf growth 48h 12µM
O=C(O)CSc1ncnc2nc[nH]c12	none (no result: Pf growth 48h)

From PubChem
